Compound activity as filed in PubChem.
Cruzain inh Det: inhibitors of Trypanosoma cruzi cruzain with detergent | purified cruzain, Z-FR-AMC fluorescence, 0.01% Triton | P25779 | Potency, µM, for inactives: max response, negative = inhibition, actives largely listed as inhibitors | 0.43% of 200,000 active;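 also: plate controls were neutral wells for no effect and buffer without enzyme for full effect; nearly all actives have a fitted effect of over 40% in size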
Target sequence (P25779 123-467 limits assumed): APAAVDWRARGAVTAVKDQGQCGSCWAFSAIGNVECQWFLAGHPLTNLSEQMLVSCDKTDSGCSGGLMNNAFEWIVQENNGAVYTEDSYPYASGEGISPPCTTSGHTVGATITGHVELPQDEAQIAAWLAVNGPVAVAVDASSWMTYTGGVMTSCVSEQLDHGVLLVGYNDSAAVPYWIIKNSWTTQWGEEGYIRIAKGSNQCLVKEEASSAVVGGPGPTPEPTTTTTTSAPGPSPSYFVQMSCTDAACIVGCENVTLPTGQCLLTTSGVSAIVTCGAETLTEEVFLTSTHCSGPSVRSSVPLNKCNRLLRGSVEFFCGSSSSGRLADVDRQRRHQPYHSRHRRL
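15 min RT preincubation of 1.5 nM cruzain with compound, then 2 uM Z-FR-AMC added; kinetic AMC fluorescence, 60 s delta. Triton X-100 0.01%, pH 5.5.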
Cruzain inh noDet: cruzain (T. cruzi) inhibition without detergent | purified cruzain, Z-FR-AMC fluorescence, no detergent | Potency, µM, for inactives: max response, negative = inhibition, most hits filed as inhibitors | 2.3% of 200,000 active | AID 1476;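 also: plate controls were enzyme without inhibitor for no effect and buffer without enzyme for full effect; nearly all actives have a fitted effect of over 40% in size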
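Purified cruzain at 1.5 nM, pre-incubated 15 min with compound at room temperature in 100 mM sodium acetate pH 5.5, 5 mM DTT, 0.00005% Triton X-100. Reaction started with 2 uM Z-FR-AMC; AMC fluorescence increase over 60 s gives rate.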
* = called active by the depositor; ? = inconclusive; ! = not confirmed by another sample. A selection: hits, their analogues and other compounds. The true share with any hit is near 2.5%. Calls follow the shape of the dose curve; as a rule, active = well fitted curve in the direction sought with a large enough effect; inconclusive = small, poorly fitted or top-dose-only effect, or another doubt; inactive = no such curve, though single readings can be large; an effect the other way counts as inactive or inconclusive. Potency is read from the fitted curve at half-maximal effect.

SMILES | Cruzain inh Det | Cruzain inh noDet
CC(=O)[C@]1(O)CC[C@@H]2[C@H]3C[C@@H](C)C4=CC(=O)CC[C@@]4(C)C3[C@@H](O)C[C@]21C (stereo partly specified) | -2% | -4%
CNc1nc(Oc2ccc(=O)n(C)n2)nc(N2CCOCC2)n1 | 0% | 2%
Cc1cc2ccccn2c1C(C[N+](=O)[O-])c1ccc(N(C)C)cc1 (stereo unspecified) | -10% | 25µM*
O=C1CCCc2nc3nc4ccccc4n3cc21 | 5% | -4%
CCOC(=O)c1sc2ccccc2c1S(=O)(=O)N1CCN(c2cc(C)ccc2C)CC1 | -4% | 20µM*
COC(=O)c1ccc(-n2c(C)cc(-c3csc(NC(=O)c4ccc(S(=O)(=O)N(C)C)cc4)n3)c2C)cc1 | -2% | 4µM*
Cc1cccc(CNC(=O)c2ccc3c(c2)c(C)c(C)n3Cc2ccccc2)c1 | 2% | ?
CCCCNC(=O)CCCn1c(=O)c2ccccc2n(Cc2ccc(Cl)cc2)c1=O | -3% | -1%
O=C(O)c1ccccc1-c1c2cc(Br)c(=O)cc-2oc2[c]([Hg])c(O)c(Br)cc12 | 20µM*! | ?
Brc1ccc(-c2ccc(/C=N/Nc3nncc(-c4ccccc4)n3)o2)cc1 | 5% | -6%
Cc1nn(-c2ccccc2)c(Cl)c1/C=N/Nc1ccc(S(=O)(=O)Nc2ccccc2C(=O)O)cc1[N+](=O)[O-] | 14µM* | ?
CS(=O)(=O)N1CCc2cc(-c3csc(NC(=O)Cc4ccccc4)n3)ccc21 | -1% | ?
O=C1CC(=C(c2ccccc2)c2ccccc2)C(=O)N1CCCN1CCN(c2cccc(Cl)c2)CC1 | -1% | ?
CCOC(=O)c1sc(N2C(=O)c3oc4ccc(C)cc4c(=O)c3C2c2ccccc2F)nc1C (stereo unspecified) | -1% | 6%
O=C(COC(=O)c1ccc2ccccc2c1)Nc1ncc(C(F)(F)F)cc1Cl | 5% | -5%
Clc1ccccc1-c1ccc2ncnc(NCCN3CCOCC3)c2c1 | -2% | 7%
Cc1ccc(NC(=O)NCc2ccc3c(c2)CCN3C(=O)c2ccccc2)c(Cl)c1 | -4% | -23%
COCCN(CCOC)S(=O)(=O)c1ccc(C(=O)Nc2sc3c(c2C(N)=O)CCCC3)cc1 | -4% | 9%
COc1ccc(NC(=O)C2C3CCC4C(CCC32)C4(Cl)Cl)cc1 (stereo unspecified) | 3% | 25µM*
O=C(N/N=C\C=C\c1ccco1)c1cc(-c2ccc3ccccc3c2)n[nH]1 | -10% | 16µM*
CCc1ccc(CCC(=O)O)nc1 | 2% | -2%
Cc1ccc2c(c1)[nH]c1c(=O)n(CCC3=CCCCC3)cnc12 | 4% | 20µM*
CCc1nnc(NS(=O)(=O)c2ccc(NC(=S)NC(=O)c3ccc(Br)cc3)cc2)s1 | ? | 7%
CCOc1cccc(C(=O)NC(=S)Nc2ccc(N3CCCC3)cc2)c1 | ? | 32µM*
CCCCS(=O)(=O)c1nc(-c2ccc(Br)cc2)cc(-c2ccccc2)c1C#N | 4% | ?
SMILES | Cruzain inh Det | Cruzain inh noDet
COc1ccc2c(c1)O[C@@H](c1ccc3c(c1)OCO3)[C@H](OC(=O)N[C@H]1CCCc3ccccc31)C2=O | -2% | -9%
Cc1ccc(-n2c(=O)c3c(cnn3C)n(Cc3ccccc3F)c2=O)cc1 | 0% | 9%
CC(=O)c1cccc(NC(=O)C(OC(=O)/C=C/c2ccc3c(c2)OCO3)c2ccccc2)c1 (stereo unspecified) | 2% | 10µM*
CCc1ccccc1NC(=O)CN1C(=O)COc2ccc(S(=O)(=O)Nc3ccccc3)cc21 | -6% | -25%
CC(=O)NCCNc1ncncc1-c1ccccc1CN(C)C | 4% | -1%
Cc1cn2c(=O)c(S(=O)(=O)Nc3ccc(OC(F)(F)F)cc3)c(C)nc2s1 | -13% | ?
CN1CCN(c2ncnc3ccc(-c4cccc(C#N)c4)cc23)CC1 | -2% | -17%
COCc1cc(Sc2ccc(Cl)cc2)nc(-c2ccccc2)n1 | 0% | -6%
Cc1ccc(C(=O)COC(=O)C(Cc2c[nH]c3ccccc23)NC(=O)c2ccc(C(C)(C)C)cc2)cc1 (stereo unspecified) | 2% | 10µM*
COc1ccc([N+](=O)[O-])cc1NS(=O)(=O)c1ccccc1 | -7% | 0%
CCOC(=O)C1=C(CSCC(=O)OC)NC(=O)NC1c1cc(C)ccc1C (stereo unspecified) | 5% | -5%
N#Cc1ccc(Oc2nc(C#N)cc(-c3ccccc3)n2)cc1 | 14µM* | -23%
COc1ccccc1CNC(=O)c1ccc2c(c1)N(Cc1ccc(C)cc1)CCS2 | -6% | ?
COc1cc(OC)cc(C(=O)Nc2ccc(-c3nc4cc(C(C)C)ccc4o3)cc2)c1 | -2% | 13µM*
CCN(CC)S(=O)(=O)c1cccc(NC(=O)COC(=O)CCC(=O)c2ccc(F)cc2)c1 | -7% | 4%
CCCCOc1ccccc1C(=O)Nc1nonc1-c1ccccc1 | -5% | -12%
COc1ccc(OC)c(S(=O)(=O)NCCc2sc(C)nc2C)c1 | -3% | -11%
Cc1nc(NC(=O)CC(C)C)sc1-c1csc(Nc2ccc(Cl)cc2Cl)n1 | -1% | 16µM*
Cc1ccc(C)c(N2CCN(C(=O)Nc3cn(CC(C)C)c(=O)c4ccccc34)CC2)c1 | -8% | 20%
CCOCCCn1c(SCC(=O)Nc2ccc(C)cc2)nc2ccccc2c1=O | -3% | ?
CCc1ccc(NCc2cc3ccc(OC)cc3n(CC(=O)Nc3ccc(C)c(Cl)c3)c2=O)cc1 | -3% | 25µM*
Cc1ccccc1OCc1nnc(SCC(=O)Nc2ccc3c(c2)OCO3)n1C | -3% | 5%
CCOc1ccc(S(=O)(=O)NCC(c2ccco2)S(=O)(=O)c2ccc(F)cc2)cc1 (stereo unspecified) | -7% | -5%
N#C/C(=C\c1ccc(-c2cccc(Cl)c2)o1)C(=O)Nc1cccc2cccnc12 | 0% | 3.2µM*
CCN(CC)C(=O)N1CCn2c(nc3ccccc32)C1 | -1% | -1%
SMILES | Cruzain inh Det | Cruzain inh noDet
O=C(Cn1c(=O)oc2ccccc21)Nc1nc(-c2ccc(Br)cc2)cs1 | 1% | 16µM*
CCOC(=O)C1=C(CSc2nc3ccccc3s2)NC(=O)NC1c1ccc(OC)cc1 (stereo unspecified) | -3% | 25µM*
CCC(C(=O)Nc1ccccc1C(=O)OC)n1c(C)c2cnn(-c3ccccc3)c(=O)c2c1C (stereo unspecified) | -7% | -6%
O=C(CC12CC3CC(C1)CC(CC(=O)NC1=NCCS1)(C3)C2)NC1=NCCS1 | -7% | 25µM*
Cc1nn(-c2ccccc2)c(Cl)c1/C=N/Nc1ccc(Cl)c(C(=O)O)c1 | -10% | -5%
Cc1ccc(C(=O)ON=C2CCN(c3ccc([N+](=O)[O-])cc3)CC2)cc1 | -3% | 32µM*
C=CCCC(=O)Nc1nc(C)c(-c2csc(Nc3ccc(Cl)cc3Cl)n2)s1 | -1% | ?
CCCC(=O)NCc1ccc2c(c1)cc(C)n2C | 7% | 4%
CC1CCC/C(=N\NC(=S)NCc2ccccc2)C1 (stereo unspecified) | -1% | -2%
CN(Cc1cccc2ccccc12)Cc1cccc2ccccc12 | 0% | -3%
Cc1ccc(S(=O)(=O)NCCCNC(=O)N2CCOCC2)cc1 | 4% | 3%
O=[N+]([O-])c1cccc(/C=N/Nc2nc(N3CCOCC3)nc(N3CCOCC3)n2)c1 | -3% | -3%
COc1ccccc1OCCCSc1nc(-c2ccc(C(C)(C)C)cc2)nc2cc(=O)[nH]n12 | -21% | -19%
CSc1nc(N)c(C#N)c(-c2ccc(Cl)cc2)c1C#N | -4% | -14%
